From PubChem BioAssay (NCI)
The panel holds about 79,000 compounds, 15% with a hit somewhere; the sample as a whole holds those more often. A number with no mark means an inactive call. The source made the active and inactive calls. No stated cut-off is given here; in the data, active means growth inhibition above about 70%; inactive means the rest.

Test: NCI Yeast Anticancer Drug Screen. Data for the mec2-1 strain (AID 157)
Settings: S. cerevisiae mec2-1 strain, at 5.0 µM (retest, dose inferred, filed as 0.5), stronger effect = higher value
Procedure, shortened: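 Cells of the genetically defined mec2-1 yeast strain are incubated with test compound. Inhibition of growth is calculated against vehicle-treated controls.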

Row | Compound | growth inhibition
1 | O=[N+]([O-])c1ccc(N2N=NC(CN3CCOCC3)C2N2CCOCC2)cc1 (stereo not drawn) | 0%
2 | FC(F)(F)c1ccccc1NC(=S)SCc1ccco1 | 1%
3 | O=C(c1ccc(Cl)cc1)C1N=NCC1c1ccccc1 (stereo not drawn) | 9%
4 | COc1cc(C2c3cc4c(cc3[C@@H](OCCN)[C@H]3COC(=O)C23)OCO4)cc(OC)c1O (stereo partly drawn) | 11%
5 | CC(C)(C)c1cc2c(c(C(C)(C)C)c1O)CC(=O)O2 | -18%
6 | CCCCCCCCCCCCCCCCCCSSCCCCCCCCCCCCCCCCCC | 1%
7 | c1ccc2c(c1)OCC(CNCCNCC1COc3ccccc3O1)O2 (stereo not drawn) | 69%
8 | CC(=O)C(C(C)=O)C1C=CC=CC=C1 | -42%
9 | c1ccc2c(c1)ccc1c[n+]3c4ccccc4ccc3n12 | 28%
10 | CC(=O)C(=C(I)I)c1ccccc1 | -21%
11 | O=C1c2ccccc2CN1Cc1ccc(Cl)c(Cl)c1 | -3%
12 | CC1CC(N)=NC1C(=O)NCCC#N (stereo not drawn) | 27%
13 | CC(=O)CC(C)=NCCN=C(C)CC(C)=O.[Pd] | -1%
14 | CCOc1ccccc1NC1=C(Cl)C(=O)c2ccccc2C1=O | 99% (active)
15 | CCN1C2=NCCN2S(=O)(=O)c2ccccc21 | 9%
16 | O=C(Cc1nc2ccccc2s1)C(=O)Nc1ccc(Cl)cc1 | -1%
17 | O=C(CCn1[nH]c(=O)c(Cl)c(Cl)c1=O)NNc1ccc([N+](=O)[O-])cc1[N+](=O)[O-] | -7%
18 | COc1cccc(C2c3cc4c(cc3OC(NNc3ccccc3)C2C)OCO4)c1OC (stereo not drawn) | 3%
19 | COc1ccc(-c2cc3ccccc3c(=O)n2Cc2ccccc2)cc1 | 11%
20 | CN(C)CCCNCC(=O)Nc1ccc(S(=O)(=O)c2ccc(NC(=O)CNCCCN(C)C)cc2)cc1 | -2%

Row | Compound | growth inhibition
21 | O=C1NN=C(c2ccc(Cl)cc2)CC1C1C(=O)N(c2ccccc2)N=C1c1ccccc1 (stereo not drawn) | 96% (active)
22 | Cc1ccc(S(=O)(=O)NCCSSCCNS(=O)(=O)c2ccc(C)cc2)cc1 | -3%
23 | O=C(CC(=O)c1ccccc1)CC(=O)c1ccccc1Br | -1%
24 | Nc1ncc2ccccc2c1-c1ccc(NC(=O)CCCl)cc1 | -3%
25 | CC1=NC(=Cc2cccc(Cl)c2)C(=O)N1n1c(-c2ccccc2)nc2ccccc2c1=O | 21%
26 | CCCOC(=O)CCCC(=O)N(CC)CC | 0%
27 | C=C1C(=O)[C@@]23CC[C@H]4[C@@](C)(CCC[C@@]4(C)C(=O)OC)[C@@H]2CC[C@]1(O)C3 | 92% (active)
28 | CCCCN(CCCC)CCC(=O)c1ccc2c(ccc3ccccc32)c1 | 7%
29 | CC1CCC2(C)C(CC=C(C=O)C2(O)C=O)C12CO2 (stereo not drawn) | 99% (active)
30 | CN(C)CC1CC/C(=C\c2ccc(Cl)c(Cl)c2)C1=O (stereo not drawn) | 44%
31 | CCS(=O)(=O)c1ccc(NC(=O)OC2CCCCCCC2)cc1 | 16%
32 | CC(=O)OC1CCCCCCCCCCC12OCCO2 (stereo not drawn) | 5%
33 | CC(=O)OCc1cc2c(s1)C(=O)c1sccc1C2=O | 8%
34 | O=C1C=CC(=O)c2nc3ccccc3nc21 | 2%
35 | Cc1ccccc1C1c2c(C)cccc2C(=O)CC1CC(=O)O (stereo not drawn) | 1%
36 | CCOC(=O)c1c(N)sc2c1CCCCC2 | -51%
37 | CCCCC(O)CCCC | 14%
38 | Nc1nn2c(C(Br)Br)cc(C(Br)Br)nc2c1[N+](=O)[O-] | 100% (active)
39 | COC(=O)c1n[nH]c(C(C)C)c1N=NN(C)C | -35%

Same assay, conditions: S. cerevisiae mec2-1 strain, at 50.0 µM (retest, dose inferred, filed as 5.0), stronger effect = higher value

Row | Compound | growth inhibition
40 | O=[N+]([O-])c1ccc(N2N=NC(CN3CCOCC3)C2N2CCOCC2)cc1 (stereo not drawn) | 23%
41 | FC(F)(F)c1ccccc1NC(=S)SCc1ccco1 | 32%
42 | O=C(c1ccc(Cl)cc1)C1N=NCC1c1ccccc1 (stereo not drawn) | 52%
43 | COc1cc(C2c3cc4c(cc3[C@@H](OCCN)[C@H]3COC(=O)C23)OCO4)cc(OC)c1O (stereo partly drawn) | 55%
44 | CC(C)(C)c1cc2c(c(C(C)(C)C)c1O)CC(=O)O2 | 85% (active)
45 | CCCCCCCCCCCCCCCCCCSSCCCCCCCCCCCCCCCCCC | 4%
46 | c1ccc2c(c1)OCC(CNCCNCC1COc3ccccc3O1)O2 (stereo not drawn) | 79% (active)
47 | CC(=O)C(C(C)=O)C1C=CC=CC=C1 | 87% (active)
48 | c1ccc2c(c1)ccc1c[n+]3c4ccccc4ccc3n12 | 88% (active)
49 | CC(=O)C(=C(I)I)c1ccccc1 | 89% (active)
50 | O=C1c2ccccc2CN1Cc1ccc(Cl)c(Cl)c1 | 95% (active)
51 | CC1CC(N)=NC1C(=O)NCCC#N (stereo not drawn) | 8%
52 | CC(=O)CC(C)=NCCN=C(C)CC(C)=O.[Pd] | 78% (active)
53 | CCOc1ccccc1NC1=C(Cl)C(=O)c2ccccc2C1=O | 98% (active)
54 | CCN1C2=NCCN2S(=O)(=O)c2ccccc21 | 9%
55 | O=C(Cc1nc2ccccc2s1)C(=O)Nc1ccc(Cl)cc1 | 2%
56 | O=C(CCn1[nH]c(=O)c(Cl)c(Cl)c1=O)NNc1ccc([N+](=O)[O-])cc1[N+](=O)[O-] | 2%
57 | COc1cccc(C2c3cc4c(cc3OC(NNc3ccccc3)C2C)OCO4)c1OC (stereo not drawn) | 94% (active)
58 | COc1ccc(-c2cc3ccccc3c(=O)n2Cc2ccccc2)cc1 | 74% (active)
59 | CN(C)CCCNCC(=O)Nc1ccc(S(=O)(=O)c2ccc(NC(=O)CNCCCN(C)C)cc2)cc1 | 97% (active)

Row | Compound | growth inhibition
60 | O=C1NN=C(c2ccc(Cl)cc2)CC1C1C(=O)N(c2ccccc2)N=C1c1ccccc1 (stereo not drawn) | 98% (active)
61 | Cc1ccc(S(=O)(=O)NCCSSCCNS(=O)(=O)c2ccc(C)cc2)cc1 | 97% (active)
62 | O=C(CC(=O)c1ccccc1)CC(=O)c1ccccc1Br | 93% (active)
63 | Nc1ncc2ccccc2c1-c1ccc(NC(=O)CCCl)cc1 | 40%
64 | CC1=NC(=Cc2cccc(Cl)c2)C(=O)N1n1c(-c2ccccc2)nc2ccccc2c1=O | 77% (active)
65 | CCCOC(=O)CCCC(=O)N(CC)CC | 1%
66 | C=C1C(=O)[C@@]23CC[C@H]4[C@@](C)(CCC[C@@]4(C)C(=O)OC)[C@@H]2CC[C@]1(O)C3 | 99% (active)
67 | CCCCN(CCCC)CCC(=O)c1ccc2c(ccc3ccccc32)c1 | 99% (active)
68 | CC1CCC2(C)C(CC=C(C=O)C2(O)C=O)C12CO2 (stereo not drawn) | 99% (active)
69 | CN(C)CC1CC/C(=C\c2ccc(Cl)c(Cl)c2)C1=O (stereo not drawn) | 99% (active)
70 | CCS(=O)(=O)c1ccc(NC(=O)OC2CCCCCCC2)cc1 | 86% (active)
71 | CC(=O)OC1CCCCCCCCCCC12OCCO2 (stereo not drawn) | 98% (active)
72 | CC(=O)OCc1cc2c(s1)C(=O)c1sccc1C2=O | 67%
73 | O=C1C=CC(=O)c2nc3ccccc3nc21 | 99% (active)
74 | Cc1ccccc1C1c2c(C)cccc2C(=O)CC1CC(=O)O (stereo not drawn) | 72% (active)
75 | CCOC(=O)c1c(N)sc2c1CCCCC2 | -25%
76 | CCCCC(O)CCCC | 18%
77 | Nc1nn2c(C(Br)Br)cc(C(Br)Br)nc2c1[N+](=O)[O-] | 100% (active)
78 | COC(=O)c1n[nH]c(C(C)C)c1N=NN(C)C | 97% (active)
